# Laboratory results: PubChem BioAssay (NCATS)
# Activity calls are given as the source filed them. How the calls were made is not given here.
# Assay: qHTS assay for small molecule activators of the human pregnane X receptor (PXR) signaling pathway (AID 720659)
# Conditions: DPX-2 HepG2 CYP3A4-luciferase, 24 h; series mostly up to 92.3 µM
row,SMILES,outcome
1,Oc1c(Cl)cc(Cl)cc1Sc1cc(Cl)cc(Cl)c1O,inactive
2,COc1cccc2c1C(=O)c1c(O)c3c(c(O)c1C2=O)C[C@@](O)(C(=O)CO)C[C@@H]3O[C@H]1C[C@H](N)[C@H](O)[C@H](C)O1,inactive
3,Oc1ccc(O)cc1,inactive
4,NC(=NCCCCCCN=C(N)/N=C(\N)Nc1ccc(Cl)cc1)/N=C(\N)Nc1ccc(Cl)cc1,inactive
